Laboratory results as given in PubChem BioAssay (EPA / NIEHS).
The source made the active and inactive calls. How the source made its calls: active means hit-call score of the fitted dose curve at least 0.9, where 1 is the maximum; inactive means score below 0.9.

Target: Nuclear respiratory factor 1 (Homo sapiens) (UniProt Q16656)
Assay: ATG_NRF1_CIS: Attagene CIS-FACTORIAL HepG2 Assay for human Nuclear Respiratory Factor 1 (NRF1) Orphan Gene (AID 2282987)
Details: HepG2 NRF1 cis-element reporter, Attagene multiplex; actives raise or lower the signal
Protocol: ATG_CIS is a cell-based, multiplexed-readout assay that uses HepG2, a human liver cell line, with measurements taken at 24 hours after chemical dosing in a 24-well plate.ATG_NRF1_CIS is one of 52 assay component(s) measured or calculated from the ATG_CIS assay. It is designed to make measurements of mRNA induction, a form of inducible reporter, as detected with fluorescence intensity signals by Reverse transcription polymerase chain reaction (RT-PCR) and Capillary electrophoresis technology.Data from the assay component ATG_NRF1_CIS was analyzed into 1 assay endpoint. This assay endpoint, ATG_NRF1_CIS, was analyzed with bidirectional fitting relative to DMSO as the negative control and baseline of activity. Using a type of inducible reporter, measures of mRNA for gain or loss-of-signal activity can be used to understand the reporter gene at the transcription factor-level as they relate to the gene NRF1. Furthermore, this assay endpoint can be referred to as a primary readout, because this assay has produced multiple assay endpoints where this one serves a reporter gene function. To generalize the intended target to other relatable targets, this assay endpoint is annotated to the dna binding intended target family, where the subfamily is nuclear respiratory factors.
Human liver HepG2 cells are transiently transfected with multiple reporter transcription units (MRTUs) in 6-well plates using FuGene 6 reagent (Roche; 3 ml FuGene/1 mg DNA). The MRTU constructs are regulated by a cis-regulating element (promoter). […] A major difference between the CIS and TRANS system is that in CIS activities of endogenous TFs are measured, whereas the TRANS assay evaluates changes in activities of exogenous, chimeric NR-Gal4 proteins. […] At the end of 24 hour incubation, total RNA was isolated using TriZol reagent (Invitrogen). The isolated RNA is then reverse-transcribed using oligo(dT) primer and Mo-MLV reverse transcriptase (Invitrogen) with DNAse I (Ambion) treatment for 30 min. The one-tenth of the produced cDNA was amplified by PCR using Taq DNA polymerase (Invitrogen) and two reporter sequence-specific primers. The PCR products were fluorescently labeled by primer extension with 6-arboxyfluorescein (6-FAM) 5'-labeled reporter sequence-specific primer (2 min at 95 C, 20 s at 68 C and 10 min at 72 C) and these products were digested with 5U of HpaI (New England Biolabs) for 2h at 37 C. The fragments were purified using Qiaquick PCR columns (Qiagen), analyzed on an ABI 3130xL genetic analyzer (Applied Biosystems) with peak positions identified by using a set of X-rhodamine (ROX)-labeled MapMarker1000 molecular weight standards (BioVentures). The raw capillary electrophoresis data was processed using Attagraph software (Attagene).

Nuclear respiratory factor 1 (Homo sapiens), sequence (Q16656 whole entry, looked up): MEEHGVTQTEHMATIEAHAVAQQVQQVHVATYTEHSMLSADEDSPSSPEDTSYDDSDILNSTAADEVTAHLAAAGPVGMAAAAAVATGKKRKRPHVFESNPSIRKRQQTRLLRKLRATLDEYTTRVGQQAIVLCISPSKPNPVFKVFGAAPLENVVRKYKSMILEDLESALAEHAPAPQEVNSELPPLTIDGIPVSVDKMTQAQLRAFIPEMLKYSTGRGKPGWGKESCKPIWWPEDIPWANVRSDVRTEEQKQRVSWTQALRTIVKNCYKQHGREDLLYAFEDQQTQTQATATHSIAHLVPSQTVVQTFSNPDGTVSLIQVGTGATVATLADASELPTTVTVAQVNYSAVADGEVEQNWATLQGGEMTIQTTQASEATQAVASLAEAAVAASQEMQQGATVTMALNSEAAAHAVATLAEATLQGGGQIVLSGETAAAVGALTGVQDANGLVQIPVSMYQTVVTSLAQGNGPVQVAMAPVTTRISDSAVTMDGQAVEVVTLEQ

outcome, inactive:
COC(=O)c1ccccc1OC, CCN(CC)c1ccc(C(=O)c2ccccc2C(=O)O)c(O)c1, O=Nc1ccc(O)cc1, O=C(Cl)c1cc(C(=O)Cl)cc(C(=O)Cl)c1, CC(C)(C)c1n[nH]c(=O)n(N)c1=O, COc1cc(NC(=O)CC(C)=O)c(OC)cc1Cl, CCCCCCCCCCCCCCCC(=O)OCC, CC(=O)Oc1ccc(C(C)=O)cc1, C=C1C2CCC(C2)C1(C)C (stereo not given), CC=CC(F)(F)C(F)(F)C(F)(F)F, CC(=O)[C@@]1(O)CC[C@H]2[C@@H]3C[C@H](C)C4=CC(=O)C=C[C@]4(C)[C@@]3(F)[C@@H](O)C[C@@]21C, Cc1ccc(C(C)c2ccc(C)c(C)c2)cc1C, O=c1cc[nH]c(=S)[nH]1, Cc1c(C)c([N+](=O)[O-])c(C(C)(C)C)c([N+](=O)[O-])c1C, CCCC(C)CCC(C)=O (stereo not given), CCOC(=O)CC(C(C)=O)C(C)=O, CC(CC=O)CCCC(C)(C)O (stereo not given), CCCCCCCC[N+](C)(CCCCCCCC)CCCCCCCC, CCN(CCO)c1cccc(C)c1, OC1CCCC1, O=C(Oc1ccccc1)c1ccc2ccccc2c1O, C=CCOc1c(Br)cc(Br)cc1Br, O=C(c1ccccc1)c1ccc(O)c(O)c1O, CC(=O)Nc1ccc2c(c1)Cc1cc(NC(C)=O)ccc1-2, Nc1ncn([C@@H]2O[C@H](CO)[C@@H](O)[C@H]2O)c(=O)n1, O=C(Nc1ccccc1)c1ccccc1O, O=C(c1ccc(O)cc1)c1ccc(O)cc1O, Cc1ccc(N)c([N+](=O)[O-])c1, CCCCC(CC)COC(=O)c1ccccc1 (stereo not given), O=C(c1ccccc1)C1CCC1, O=S1(=O)OC(c2ccc(O)cc2)(c2ccc(O)cc2)c2ccccc21, NC(=O)c1ccccc1O, O=c1c2ccccc2nnn1CCl, Nc1ccc(N)c(Cl)c1, CC1(C)[C@H]2CC[C@]1(C)C(=O)C2, CC(C)C1=CC2=CC[C@@H]3[C@](C)(CCC[C@@]3(C)C(=O)O)[C@H]2CC1, CCCCC/C=C\CCC=O, OCCN(CCO)c1ccccc1

AC50, active:
CCC(Cc1ccccc1)(C(=O)c1ccc(N2CCOCC2)cc1)N(C)C (stereo not given) 30.3 µM, COC(=O)C1=C(C)NC(C)=C(C(=O)OCC(C)C)C1c1ccccc1[N+](=O)[O-] (stereo not given) 15.4 µM
